Most compounds without a hit are left out; they make up all but 21% or so of the library.
DT40 TDP1 no CPT – qHTS for Inhibitors of human tyrosyl-DNA phosphodiesterase 1 (TDP1): qHTS in cells in absence of CPT; Potency, µM (highest dose often 46.2 µM), for inactives: at the top dose activity change, negative = growth inhibition, actives largely listed as inhibitors; hit rate 15% among 420,000; DT40 Tdp1-/- hTDP1 cells, no CPT, ATP luminescence, 48 h; note: potency is the fitted concentration of half-maximal effect; % is set by controls: 0 for no effect and ±100 for the full control effect; nearly all actives have a fitted effect of over 55% in size
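Seeded 400 DT40-hTDP1 cells/well (vehicle DMSO, no 20 nM CPT); pinned compounds; ≥48 hr at 37 °C; CellTiter-Glo luminescence as viability measure.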
D3 ag – agonists of human D3 dopamine receptor | hit rate 0.58% among 410,000 | P35462 | max activation, % | D3R DiscoveRx beta-arrestin cells, luminescence, 90 min | AID 652048; in the data active = max activation above about 30%; note: 0% is about no effect
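Agonist-mode cell screen: cells plated at 1500/well and incubated overnight at 37 °C, then exposed to library compounds for 90 min at 37 °C. Detection reagent was added for 30–60 min at room temperature, and luminescence was read.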
D3 antag – blocks the human D3 dopamine receptor. AID 652054. D3R cells, DiscoveRx beta-arrestin luminescence, antagonist mode; stronger effect = lower value. max response, negative = inhibition, %. hit rate 2.5% among 360,000. P35462; in the data active = max response below about -50%; inconclusive = no clear call, values can overlap the other calls; note: % is set by controls: 0 for no effect and ±100 for the full control effect
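Cells expressing the human receptor were seeded at 1500 cells/well, incubated overnight at 37 degrees C in 5% CO2, then exposed to library compounds with dopamine controls for 90 minutes at 37 degrees C before luminescent detection.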
IL1B secr inh – blocks inflammasome-driven IL-1 beta release; THP-1 LPS/ATP IL-1B secretion, AlphaLISA, 16 h; stronger effect = lower value; AID 743279; hit rate 4.7% among 360,000; activity change, % at 57.5 µM; in the data active = activity change below about -50%; inconclusive = mostly about -30% to -49%; note: % is set by controls: 0 for no effect and ±100 for the full control effect
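Secreted IL-1B measured by AlphaLISA bead assay after 16 h compound exposure of THP-1 cells; compounds (final up to 57.5 uM) added 1 h before LPS (250 ng/mL) and ATP (1.25 mM) stimulation; lower signal means less secretion.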
ClpP mod – qHTS Assay for Activators of ClpP; ATP-dependent Clp protease proteolytic subunit (Bacillus subtilis (strain 168)), P80244; purified B. subtilis ClpP, FRET peptide cleavage, 20 min; Potency, µM (top dose mostly 57.5 µM), for the others: at the highest dose activity change, negative = active; hit rate 1.9% among 340,000; AID 651965, 2013; active = well fitted falling curve with a large enough effect; inconclusive = small, poorly fitted or top-dose-only effect; inactive = no such curve, though single readings can be large or run the other way; note: potency is the fitted concentration of half-maximal effect; the source files actives as falling curves though it sought activators and does not explain the sign; nearly all actives have a fitted effect of over 65% in size
Target sequence (P80244 whole entry, looked up): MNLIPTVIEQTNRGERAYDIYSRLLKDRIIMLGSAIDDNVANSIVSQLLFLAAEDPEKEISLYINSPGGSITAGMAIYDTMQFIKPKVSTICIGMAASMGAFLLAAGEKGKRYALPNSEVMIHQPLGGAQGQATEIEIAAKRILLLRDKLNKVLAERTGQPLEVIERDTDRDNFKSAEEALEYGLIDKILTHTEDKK
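Purified B. subtilis ClpP, 10 microg/mL final in Tris/HCl pH8 with KCl, BSA, glycerol and Tween-20, cleaved an Abz/nitrotyrosine-quenched decapeptide. Fluorescence (ex 320, em 430) was read at 0 and 20 min at room temperature. Delta was normalized to 5.8 microM ADEP and DMSO/no-enzyme controls.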
TDP1 cell CPT – growth inhibition of DT40 Tdp1-/-;hTDP1 cells with camptothecin (screen for TDP1 inhibitors) | AID 686979 | Potency, µM (doses to about 46.2 µM), for the others: at the top dose activity change, negative = growth inhibition, most hits filed as inhibitors | chicken DT40 Tdp1-/-;hTDP1 cells + 20 nM CPT, ATP luminescence, 48 h | hit rate 12% among 420,000; note: potency is the fitted concentration of half-maximal effect; % is set by controls: 0 for no effect and ±100 for the full control effect; nearly all actives have a fitted effect of over 55% in size
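Chicken DT40 Tdp1-/- cells complemented with human TDP1, 400 cells/well, exposed to compounds plus 20 nM camptothecin for at least 48 h at 37 C; viability read as ATP content by CellTiter-Glo luminescence.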
* hit, by the source's call; ? = inconclusive; · = no result given. Unless noted, calls come from the whole dose curve; as a rule, active = well fitted inhibition curve with a large enough effect; inconclusive = small, poorly fitted or top-dose-only effect; inactive = flat fitted curve, though single readings scatter.

SMILES	DT40 TDP1 no CPT	D3 ag	D3 antag	IL1B secr inh	ClpP mod	TDP1 cell CPT
O=c1c2sc(-c3ccccc3)cc2nc2n1CCC2	-23%	1	-23	?	22µM*	-38%
O=[N+]([O-])c1cccc(NC(=S)Nc2nc(-c3ccccc3Cl)cs2)c1	18µM*	-13	-11	-59*	1%	?
CC(=O)Nc1ccc(Oc2ccc([N+](=O)[O-])cc2Cl)cc1	?	-8	0	-73*	·	10µM*
COc1ccc(-c2nc(Cn3c(SCc4ccccc4F)nc4ccncc43)c(C)o2)cc1OC	21µM*	-22	·	·	?	18µM*
COc1ccc(C(=O)CSc2nnn(-c3cccc(NC(C)=O)c3)n2)cc1	23µM*	14	21	·	·	?
Cc1ccc(-c2c(C(=O)N/N=C/c3ccc(OC(C)C)cc3)nnn2-c2nonc2N)cc1	?	-1	-10	41	28µM*	-21%
CCSc1nc2ccc(C)cc2cc1C#N	1%	-1	3	10	-1%	0%
CS(=O)(=O)c1ccc(C(=O)Nc2ccc(S(=O)(=O)N3CCCCC3)cc2)cc1	?	4	-1	3	-13%	?
COc1cc(NC(=O)c2cc(C3CC3)nc3c2c(C)nn3-c2ccc(C)cc2)cc(OC)c1	6.5µM*	12	·	·	4%	?
Cc1ncsc1C(=O)Nc1cccc(C(F)(F)F)c1	-18%	3	-4	4	·	-6%
CCn1c(SCc2ccc(C#N)cc2)nnc1-c1ccc(S(=O)(=O)N2CCCCC2)cc1	?	2	31	-6	1%	15µM*
CCOC(=O)c1nc(NCc2ccccc2)c2ccccc2n1	?	7	5	35	·	?
Cc1ccc(OCC(=O)Nc2ccc(NC(=O)c3ccccc3)c(C)c2)cc1	-9%	-2	8	0	2%	?
COc1ccc(NC(=O)CN(C)C(=O)c2cn(-c3ccccc3)nc2-c2ccc(OC)cc2)cc1	?	2	5	-18	-16%	?
CCc1nc2ccccc2c(=O)n1NC(=O)c1c(O)c2ccccc2n(CC)c1=O	?	8	13	60	-1%	?
COc1ccccc1CC(=O)OC(C)C(=O)Nc1ccc(S(=O)(=O)N2CCCCC2)cc1 (centres undefined)	?	1	30	11	-13%	?
COc1c2c(cc3oc(CO[C@@H]4O[C@H](CO)[C@@H](O)[C@H](O)[C@H]4O)cc(=O)c13)O[C@H](C(C)(C)O)C2	-11%	1	7	17	4%	1%
O=c1[nH]c(C2CCN(S(=O)(=O)c3ccc(S(=O)(=O)NC4CC4)cc3)CC2)nc2c1nnn2Cc1cccc(F)c1	?	-11	-17	?	·	16µM*
COc1ccc(Cl)cc1CC=NNC(=O)c1ccncc1	12µM*	0	-3	37	6%	9.2µM*
Nc1c(C(=O)N/N=C/c2ccc([N+](=O)[O-])cc2)sc2nnc(-c3ccccc3)c(-c3ccccc3)c12	1%	3	5	-13	1%	18%
COc1ccc2c(c1)c(/C=N/Nc1nc3ccccc3[nH]1)c(C)n2C	?	-34	-3	-98*	·	21µM*
c1ccc2oc(C3=NCCN3)cc2c1	-7%	·	·	·	·	-3%
COc1ccc(NC(=O)C2=C(C)Nc3ncnn3C2c2cccn2C)cc1 (centres undefined)	-5%	2	·	·	2%	-4%
Cc1cc(-c2ccc(C)c(S(=O)(=O)NCCc3ccccc3)c2)on1	?	0	·	·	0%	?
C#CCN(C(=O)C1CCC(=O)N(CCc2cccc(F)c2)C1)C1CCCCC1 (centres undefined)	6.5µM*	-10	0	2	-1%	18µM*
O=C(O)CCNC(=O)OCC1c2ccccc2-c2ccccc21	?	3	6	30	-5%	8.2µM*
